Results as given in PubChem BioAssay (NCI).
The panel holds about 79,000 compounds, 15% with a hit somewhere; the sample as a whole holds those more often. Activity calls are given as the source filed them. Cut-off read from the data, not from the text of the source: active = growth inhibition above about 70%; inactive = the rest.

How the values were obtained:
[1] = NCI Yeast Anticancer Drug Screen. Data for the mec2-1 strain (AID 157); settings: S. cerevisiae mec2-1 strain, active compounds read high
Summary of the method: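 Each compound was tested on mec2-1 yeast, a strain altered in DNA damage repair or cell cycle control. Growth inhibition is reported relative to vehicle.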

[2] = NCI Yeast Anticancer Drug Screen. Data for the rad14 strain (AID 159);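 note: 0% = growth of vehicle-treated control cultures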; settings: S. cerevisiae rad14 strain growth inhibition, active compounds read high
Summary of the method: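 Readout: yeast growth inhibition, referenced to vehicle-only cultures. Strain bears a defined alteration in DNA damage repair.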

[3] = NCI Yeast Anticancer Drug Screen. Data for the sgs1 mgt1 strain (AID 161);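 note: 0% = growth of cultures given vehicle only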; settings: S. cerevisiae sgs1 mgt1 strain, active compounds read high
Summary of the method: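 Read-out: growth inhibition vs vehicle controls. Cells: mutant yeast strain deficient in DNA damage repair.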

[4] = NCI Yeast Anticancer Drug Screen. Data for the CLN2oe strain (AID 163);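 note: 0% = growth of vehicle-only control cultures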; settings: S. cerevisiae CLN2oe strain, active compounds read high
Summary of the method: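 First, the altered yeast strain was treated with each compound; second, its growth was measured; finally, inhibition was derived by comparison with vehicle controls.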

[5] = NCI Yeast Anticancer Drug Screen. Data for the cln2 rad14 strain (AID 165);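 note: 0% = growth equal to vehicle treated cultures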; settings: S. cerevisiae cln2 rad14 strain, active compounds read high
Summary of the method: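 Test compounds were added to cln2 rad14 yeast cultures; inhibition of growth was then determined by comparison with vehicle treatment.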

[6] = NCI Yeast Anticancer Drug Screen. Data for the bub3 strain (AID 167); settings: S. cerevisiae bub3 mutant strain, active compounds read high
Summary of the method: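 Part of a panel of yeast mutants defective in DNA damage repair or cell cycle regulation. Each strain is grown with compound, and inhibition is calculated relative to solvent-treated cultures.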

[7] = NCI Yeast Anticancer Drug Screen. Data for the wt2 strain (AID 169);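 note: 0% = growth of vehicle-treated yeast cultures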; settings: S. cerevisiae wt2 strain growth inhibition, active compounds read high
Summary of the method: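 The panel's yeast strains carry defined changes in DNA repair or cell cycle genes. Each strain is grown with compound, and growth loss is scored relative to vehicle.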

[8] = NCI Yeast Anticancer Drug Screen. Data for the sgs1 strain (AID 173);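 note: 0% = growth of vehicle-only control cultures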; settings: S. cerevisiae sgs1 mutant, active compounds read high
Summary of the method: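 Vehicle-treated cultures served as reference for growth inhibition of a yeast strain altered in DNA damage repair or cell cycle control after compound exposure.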

[9] = NCI Yeast Anticancer Drug Screen. Data for the mlh1 rad18 strain (AID 175); settings: S. cerevisiae mlh1 rad18 strain growth inhibition, active compounds read high
Summary of the method: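 Inhibition values reflect reduced growth of mutant yeast versus vehicle-treated controls following compound exposure; the mutations affect DNA damage repair.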

[10] = NCI Yeast Anticancer Drug Screen. Data for the rad18 strain (AID 177); settings: S. cerevisiae rad18 mutant growth inhibition, active compounds read high
Summary of the method: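 Steps: expose repair-mutant yeast to compound; measure growth; express as inhibition relative to vehicle control.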

[11] = NCI Yeast Anticancer Drug Screen. Data for the rad52 strain (AID 147);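 note: 0% = growth of vehicle-treated control cultures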; settings: S. cerevisiae rad52 mutant growth inhibition, active compounds read high
Summary of the method: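 Inhibition of yeast growth, referenced to vehicle controls, was the measured output for a strain with defective DNA damage repair.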

[12] = NCI Yeast Anticancer Drug Screen. Data for the wt1 strain (AID 149);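 note: 0% = growth of vehicle-treated wt1 cultures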; settings: S. cerevisiae wt1 strain (SPY 50644) growth inhibition, active compounds read high
Summary of the method: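 The wt1 strain was treated with compounds, and growth was compared with vehicle-treated cultures to give inhibition.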

[13] = NCI Yeast Anticancer Drug Screen. Data for the rad50EPP+ strain (AID 151);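 note: 0% = growth of vehicle-treated control cultures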; settings: S. cerevisiae rad50 mutant strain, active compounds read high
Summary of the method: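 Genetically defined yeast (rad50EPP+, DNA damage repair alteration) is grown with compound, and inhibition of growth is expressed relative to vehicle-treated controls.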

[14] = NCI Yeast Anticancer Drug Screen. Data for the mgt1 strain (AID 153); settings: S. cerevisiae mgt1 mutant growth inhibition, active compounds read high
Summary of the method: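 In the mgt1 strain, test compounds were added and growth inhibition was determined relative to vehicle-treated controls.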

[15] = NCI Yeast Anticancer Drug Screen. Data for the rad50 strain (AID 155);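 note: 0% = growth of vehicle-only cultures of the same strain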; settings: S. cerevisiae rad50 strain growth inhibition, active compounds read high
Summary of the method: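 Cells are treated with compound, grown, and their growth is then scored against vehicle-only cultures of the same repair-deficient yeast strain.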

[16] = NCI Yeast Anticancer Drug Screen. Data for the mlh1 strain (AID 171);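 note: 0% = growth of vehicle-treated control cultures of the same strain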; settings: S. cerevisiae mlh1 strain growth inhibition, active compounds read high
Summary of the method: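 Inhibition values reflect reduced yeast growth in the presence of compound, referenced to vehicle controls, using a strain chosen for its alteration in DNA repair or cell cycle control.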

[17] = at 5.0 µM (retest, dose inferred, filed as 0.5)
[18] = at 50.0 µM (retest, dose inferred, filed as 5.0)

Measured: growth inhibition

CCCCCCCCCCCC(=O)N(C)C
inactive: [1]; [17] 42% | [1]; at 11.0 µM -27% | [1]; at 33.0 µM 34% | [2]; at 1.2 µM 7% | [2]; at 3.7 µM 2% | [2]; at 11.0 µM 12% | [2]; at 33.0 µM 34% | [3]; [17] -2% | [4]; at 1.2 µM 2% | [4]; at 3.7 µM 19% | [4]; at 11.0 µM 2% | [4]; at 33.0 µM 0% | [5]; [17] 31% | [6]; at 1.2 µM 3% | [6]; at 3.7 µM -28% | [6]; [17] -4% | [6]; at 11.0 µM 3% | [6]; at 33.0 µM 18% | [7]; at 1.2 µM -6% | [7]; at 3.7 µM -11% | [7]; at 11.0 µM -11% | [7]; at 33.0 µM 29% | [8]; at 1.2 µM -18% | [8]; at 3.7 µM -8% | [8]; at 11.0 µM -13% | [8]; at 33.0 µM 34% | [9]; [17] 41% | [10]; at 1.2 µM -9% | [10]; at 3.7 µM -4% | [10]; at 11.0 µM -7% | [10]; at 33.0 µM 15%
active: [1]; [18] 96% | [1]; at 50.0 µM 92.7% | [1]; at 100.0 µM 98% | [2]; at 100.0 µM 99% | [3]; [18] 98% | [3]; at 50.0 µM 93.2% | [4]; at 100.0 µM 98% | [5]; [18] 98% | [5]; at 50.0 µM 91.5% | [6]; [18] 97% | [6]; at 50.0 µM 92% | [6]; at 100.0 µM 98% | [7]; at 100.0 µM 99% | [8]; at 100.0 µM 98% | [9]; [18] 94% | [9]; at 50.0 µM 91% | [10]; at 100.0 µM 98%

O=C(CCCN1CCC(O)(c2ccc(Cl)cc2)CC1)c1ccc(F)cc1
inactive: [11]; at 1.2 µM 13% | [11]; at 3.7 µM 6% | [11]; at 11.0 µM 27% | [11]; at 33.0 µM 31% | [11]; at 100.0 µM 38% | [12]; at 1.2 µM 0% | [12]; at 3.7 µM 7% | [12]; at 11.0 µM 13% | [12]; at 33.0 µM 23% | [12]; at 100.0 µM 14% | [13]; at 1.2 µM -3% | [13]; at 3.7 µM -4% | [13]; at 11.0 µM -6% | [13]; at 33.0 µM -6% | [13]; at 100.0 µM 0% | [14]; at 1.2 µM 17% | [14]; at 3.7 µM 30% | [14]; at 11.0 µM 40% | [14]; at 33.0 µM 58% | [14]; at 100.0 µM 65% | [15]; at 1.2 µM 24% | [15]; at 3.7 µM -8% | [15]; [17] 58% | [15]; at 11.0 µM 69% | [15]; at 33.0 µM 64% | [15]; at 100.0 µM 69% | [1]; at 1.2 µM 19% | [1]; at 3.7 µM 19% | [1]; [17] 33% | [1]; at 11.0 µM 29% | [1]; at 33.0 µM 36% | [1]; at 100.0 µM 41% | [2]; at 1.2 µM 50% | [2]; at 3.7 µM 69% | [3]; [17] 60% | [4]; at 1.2 µM 27% | [4]; at 3.7 µM 31% | [4]; at 11.0 µM 37% | [4]; at 33.0 µM 44% | [4]; at 100.0 µM 49% | [5]; [17] 43% | [6]; at 1.2 µM 38% | [6]; at 3.7 µM 41% | [6]; [17] 48% | [6]; at 11.0 µM 39% | [6]; at 33.0 µM 51% | [6]; at 50.0 µM 66.2% | [6]; at 100.0 µM 59% | [7]; at 1.2 µM 0% | [7]; at 3.7 µM 21% | [7]; at 11.0 µM 18% | [7]; at 33.0 µM 24% | [7]; at 100.0 µM 24% | [16]; at 1.2 µM 11% | [16]; at 3.7 µM 16% | [16]; at 11.0 µM 27% | [16]; at 33.0 µM 34% | [16]; at 100.0 µM 44% | [9]; [17] 35% | [9]; at 50.0 µM 66% | [10]; at 1.2 µM 37% | [10]; at 3.7 µM 37% | [10]; at 11.0 µM 44% | [10]; at 33.0 µM 58% | [10]; at 100.0 µM 64%
active: [15]; [18] 99% | [15]; at 50.0 µM 82.8% | [1]; [18] 100% | [1]; at 50.0 µM 77.7% | [2]; at 11.0 µM 78% | [2]; at 33.0 µM 83% | [2]; at 100.0 µM 86% | [3]; [18] 100% | [3]; at 50.0 µM 91.4% | [5]; [18] 99% | [5]; at 50.0 µM 70.8% | [6]; [18] 99% | [9]; [18] 99%

COC(=O)CSSCc1ccc([N+](=O)[O-])cc1
inactive: [11]; at 1.2 µM 3% | [11]; at 3.7 µM 19% | [11]; at 11.0 µM 40% | [12]; at 1.2 µM -1% | [12]; at 3.7 µM -2% | [12]; at 11.0 µM 3% | [12]; at 33.0 µM 24% | [13]; at 1.2 µM -2% | [13]; at 3.7 µM 13% | [14]; at 1.2 µM -1% | [14]; at 3.7 µM 1% | [14]; at 11.0 µM 16% | [14]; at 33.0 µM 44% | [15]; at 1.2 µM 4% | [15]; at 3.7 µM 20% | [15]; [17] 15% | [15]; at 11.0 µM 47% | [1]; at 1.2 µM -2% | [1]; at 3.7 µM 2% | [1]; [17] -8% | [1]; at 11.0 µM 14% | [1]; at 33.0 µM 37% | [2]; at 1.2 µM 0% | [2]; at 3.7 µM 8% | [2]; at 11.0 µM 20% | [2]; at 33.0 µM 48% | [3]; [17] 38% | [4]; at 1.2 µM -1% | [4]; at 3.7 µM -6% | [4]; at 11.0 µM 7% | [4]; at 33.0 µM 43% | [5]; [17] -10% | [6]; at 1.2 µM 1% | [6]; at 3.7 µM 5% | [6]; [17] 43% | [6]; at 11.0 µM 24% | [7]; at 1.2 µM 1% | [7]; at 3.7 µM -3% | [7]; at 11.0 µM 22% | [7]; at 33.0 µM 34% | [8]; at 1.2 µM -20% | [8]; at 3.7 µM -24% | [8]; at 11.0 µM 33% | [9]; [17] 69% | [10]; at 1.2 µM -2% | [10]; at 3.7 µM 19% | [10]; at 11.0 µM 48%
active: [11]; at 33.0 µM 75% | [11]; at 100.0 µM 98% | [12]; at 100.0 µM 83% | [13]; at 11.0 µM 70% | [13]; at 33.0 µM 93% | [13]; at 100.0 µM 98% | [14]; at 100.0 µM 98% | [15]; at 33.0 µM 85% | [15]; [18] 97% | [15]; at 50.0 µM 97.3% | [15]; at 100.0 µM 97% | [1]; [18] 96% | [1]; at 50.0 µM 96% | [1]; at 100.0 µM 97% | [2]; at 100.0 µM 98% | [3]; [18] 97% | [3]; at 50.0 µM 94.7% | [4]; at 100.0 µM 95% | [5]; [18] 89% | [5]; at 50.0 µM 93.6% | [6]; at 33.0 µM 71% | [6]; [18] 98% | [6]; at 50.0 µM 96% | [6]; at 100.0 µM 97% | [7]; at 100.0 µM 98% | [8]; at 33.0 µM 87% | [8]; at 100.0 µM 99% | [9]; [18] 98% | [9]; at 50.0 µM 94.4% | [10]; at 33.0 µM 83% | [10]; at 100.0 µM 97%
